Shown are actives, neighbours in structure and some others; about 1.9% of the full set was active somewhere.
Prostate diff: promotes differentiation of LNCaP prostate cells | flow cytometry side scatter, 4 d | side scatter shift, % at 10 µM | hit rate 0.56% among 24,000;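 active means side scatter shift above 30%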;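 further: androgen-responsive LNCaP prostate cancer cells in charcoal-stripped serum medium; higher shift means more granular cells and more differentiation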
VLA-4 agonist: allosterically activates the human VLA-4 integrin; P13612; Jurkat cells, LDV-FITC binding, flow cytometry; activation, % at 10 µM (by protocol); 24,000 tested, under 10 active; AID 528;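 active means fluorescent ligand binding to cells raised by more than 40% of the manganese-induced maximum; inconclusive means compound's own fluorescence above 85% of the ligand control signal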
VLA-4 antagonist: inhibitors of LDV-FITC ligand binding to Mn2+-activated human VLA-4 integrin | P13612 | Jurkat cells, LDV-FITC binding with Mn2+, flow cytometry; 100% = Mn2+-driven binding gain fully reversed | inhibition, % at 10 µM (by protocol) | hit rate 0.2% among 24,000 | AID 529;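 active means inhibition above 50%; inconclusive means compound itself fluorescent, judged against control cell fluorescence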
FPR binder: human FPR ligand, with FPRL1 counter-screen; P21462; FPR-expressing cells, fluorescent ligand binding, flow cytometry; inhibition, % (no concentration beside the values); hit rate 0.74% among 24,000; AID 440
FPRL1 binder: ligands of human FPRL1, also counter-screen for FPR ligands. FPRL1-expressing cells, fluorescent ligand binding inhibition, flow cytometry. inhibition, % (test concentration not listed). hit rate 0.3% among 24,000
Jurkat autofluor: compound fluoresces in Jurkat cells, VLA-4 screen interference; compound autofluorescence, flow cytometry; active compounds read high; 1 = vehicle-only cell background; fluorescence ratio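 (tested at 10 µM compound in the well)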; hit rate 0.61% among 24,000; AID 576;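 active means fluorescence ratio above 2.44, which is 1 plus 3 SD of all ratios; inconclusive means signal too bright to measure linearly, ratio around 10 or more; inactive means fluorescence ratio below 2.44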;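 further: green fluorescence of cells measured with 488 nm excitation and 530 nm emission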
A number is an active result; – = inactive; ? = inconclusive. Unless noted, no stated cut-off is given here; in the data, active means inhibition above about 30%; inconclusive means no clear call, values can overlap the other calls; inactive means below that.

SMILES	Prostate diff	VLA-4 agonist	VLA-4 antagonist	FPR binder	FPRL1 binder	Jurkat autofluor
O=C1N(CC(=O)N2CCc3ccccc32)CCN1Cc1ccccc1Cl	–	?	?	–	–	–
Cc1cc2c(=O)n(CC(=O)NCC(=O)N3CCN(Cc4ccccc4)CC3)cnc2s1	–	–	–	–	–	–
O=S(=O)(Nc1ccc2c(c1)OCO2)c1ccc(Br)s1	–	–	–	–	–	–
Cc1ccccc1-n1c(Cn2c(=O)sc3ccccc32)nnc1SCC(N)=O	–	–	–	–	–	–
Cc1ccc(CCNC(=O)c2coc3nc4ccccc4nc23)cc1	–	?	?	–	–	4.2
Cc1ccc(NC(=O)N2CCCN(Cc3ccc(F)cc3)C2)cc1C	39	–	–	–	–	–
COc1ccc(-c2cc(C(F)(F)F)nc(N3CCN(Cc4ccccc4)CC3)n2)cc1OC	–	–	–	–	75	–
CC1CCN(CCCNC(=O)c2coc3nc4ccccc4nc23)CC1	–	?	?	–	–	–
Cc1c(C)c2cc(Cl)c(O)c(CN3CCCCC3)c2oc1=O	–	–	–	38	50	–
CCCOc1ccccc1NC(=O)c1ccc(N)cc1	–	–	–	–	–	–
CCOC(=O)c1c(C)c(C(=O)Nc2cc(F)ccc2F)c(C)n1C	–	?	?	–	–	–
CCCOc1ccc(N)cc1N	–	?	?	–	–	7.9
O=C(Cn1c(=O)oc2cc(S(=O)(=O)N3CCc4ccccc43)ccc21)N1CCCCC1	–	?	?	–	–	–
CC1CCCN(CCCNC(=O)c2coc3nc4ccccc4nc23)C1 (centres undefined)	–	?	?	–	–	4.7
CCc1cc2c(=O)c(-c3nc4ccccc4[nH]3)coc2c(CN2CCCC(C)C2)c1O (centres undefined)	–	?	?	–	–	–
c1ccc2c(c1)CCCN2c1nc2ccccc2n2cnnc12	–	?	?	–	–	2.6
c1cc2c(cc1C1CCCN1)OCCCO2 (centres undefined)	–	–	–	–	–	–
COc1ccc2oc(C(=O)C3CC3)c(NC(=O)CCCN3C(=O)c4ccccc4C3=O)c2c1	–	–	–	–	–	–
CCOc1ccccc1NC(=O)CC1Nc2cc(C)c(C)cc2NC1=O (centres undefined)	–	?	?	–	–	4.9
COc1ccc(CCNC(=O)CC2Nc3ccccc3NC2=O)cc1OC (centres undefined)	–	?	?	–	–	–
Cc1cc(NC(=O)CSc2nnc(Cn3c(=O)sc4ccccc43)n2-c2ccccc2C)no1	–	–	–	36	–	–
O=C(O)C1CCC(=O)N1Cc1ccccc1Cl (centres undefined)	–	–	–	–	–	–
COc1cc(NS(=O)(=O)c2ccc(Br)s2)cc(OC)c1	–	?	?	–	?	4.5
O=C1CN(C(=O)COC(=O)c2ccccc2NC(=O)c2ccco2)c2ccccc2N1	–	?	?	–	–	–
Cc1ccc(NC(=O)CC2Nc3ccccc3NC2=O)cc1Cl (centres undefined)	–	?	?	–	–	6.7
SMILES	Prostate diff	VLA-4 agonist	VLA-4 antagonist	FPR binder	FPRL1 binder	Jurkat autofluor
O=C(Nc1ccccc1C(F)(F)F)N1CCN(c2ccc3nncn3n2)CC1	–	–	–	–	–	–
CCOC(=O)c1cccc(NC(=O)CN(c2ccc(C)cc2)S(=O)(=O)c2c(C)n[nH]c2C)c1	–	?	?	–	–	–
CC(C)c1ccc(NC(=O)C(c2ccc3c(c2)OCO3)N2CCC3(CC2)OCCO3)cc1 (centres undefined)	–	–	54	–	–	–
COCCOC(=O)c1cc(C(=O)c2cc(F)ccc2O)coc1=N	–	?	?	–	–	4.1
Cc1cc(N2CCN(C)CC2)nc2ccc(NC(=O)c3ccc4c(c3)OCO4)cc12	57	–	–	–	–	–
CC(NC(=O)CC1Nc2ccccc2NC1=O)c1ccccc1 (centres undefined)	–	–	–	–	–	–
CN(C)c1ccc(C2C=C(c3ccc(Cl)cc3OC(F)F)Nc3ncnn32)cc1 (centres undefined)	–	?	?	–	–	2.8
Cc1cccc(-c2nsc(SCC(=O)N3CCCC3)n2)c1	–	–	–	–	–	–
CCC(=O)N1CCc2cc(Br)cc(S(=O)(=O)N3CCN(c4ccccn4)CC3)c21	–	–	–	–	–	–

High-throughput results as filed in PubChem.
